High-throughput results (PubChem)
In the library only some 4.7% were active in any assay of this set; here they are far more common.
D1 antag = antagonists of human D1 dopamine receptor. AID 504652. 360,000 compounds, 3.2% hits. P21728. activity change, negative = inhibition, % at 10 µM. HEK293 TREx D1 cells, calcium flux, dopamine EC80; hits give low values; in the data active = activity change below about -30%
Target sequence (P21728 whole entry, looked up): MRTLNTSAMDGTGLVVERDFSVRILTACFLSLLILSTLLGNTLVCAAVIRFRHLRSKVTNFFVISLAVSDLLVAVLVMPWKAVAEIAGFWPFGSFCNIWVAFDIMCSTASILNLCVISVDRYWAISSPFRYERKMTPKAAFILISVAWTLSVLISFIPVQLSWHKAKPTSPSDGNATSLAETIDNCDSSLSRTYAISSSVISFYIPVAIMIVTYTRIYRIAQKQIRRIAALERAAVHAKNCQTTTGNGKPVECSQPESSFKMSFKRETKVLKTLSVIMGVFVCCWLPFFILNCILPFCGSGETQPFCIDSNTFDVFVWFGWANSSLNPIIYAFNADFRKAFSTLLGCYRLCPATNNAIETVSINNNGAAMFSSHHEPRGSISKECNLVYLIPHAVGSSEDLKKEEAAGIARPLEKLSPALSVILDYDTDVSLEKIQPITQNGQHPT
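Cells carrying a force-coupled, tetracycline-inducible human D1 receptor report calcium flux. Each well gets a 10 s baseline, compound with 180 s monitoring, then an EC80 dopamine stimulus with a second 180 s kinetic read.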
D1 potentiator = potentiators of human D1 dopamine receptor; AID 504651; HEK293 TREx D1 cells, calcium flux, dopamine EC20 potentiation; 360,000 compounds, 0.036% hits; P21728; potentiation, % at 10 µM; in the data active = potentiation above about 30%
TRHR ag = TRH receptor (human) agonism; activation, % at 2 µM; TRHR cells, calcium flux fluo-8, FDSS agonist mode; P34981; 360,000 compounds, 0.18% hits; AID 493084
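Fluo-8-loaded TRHR cells; 10 s baseline, compound added, kinetic Ca2+ fluorescence read 1/s, agonist mode.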
TRHR enhancer = allosterically enhances the human TRH receptor. P34981. enhancement, % at 2 µM. TRHR cells, fluo-8 calcium fluorescence, EC20 TRH enhancement. 360,000 compounds, 0.66% hits; in the data active = enhancement above about 30%
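TRHR-expressing cells loaded with fluo-8 calcium dye were read kinetically (ex 480/em 530) during compound addition, then stimulated with an EC20 of TRH (10 nM final). Enhancement of the Gq-mediated intracellular calcium response was scored.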
D1 ag = agonists of human D1 dopamine receptor; activation, % at 2 µM; HEK293 T-REx D1 cells, calcium flux, agonist mode; 360,000 compounds, 1% hits; P21728
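Agonism was scored from calcium flux recorded over 180 s (1 read/s) after pintool compound addition, following a 10-cycle baseline. Cells were inducible force-coupled HEK293 TREx D1, plated overnight at 30 C and loaded with no-wash calcium dye.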
Large screens that a line does not name were inactive. Cut-off read from the data, not from the text of the source, unless noted: active = activation above about 30%; inactive = the rest.

O=C(CSc1nnc(-c2ccncc2)n1-c1ccccc1)NCC1CCCO1 (stereo not given)	D1 antag -51
COC(=O)c1cc(NC(=O)Cn2ncc3c2-c2ccccc2OC3)cc(C(=O)OC)c1	none
CCCc1cc(=O)[nH]c(NCc2ccc(Cl)cc2)n1	none
CCOC(=O)c1ccc(NC(=O)CCc2c(C)n(CC)c3cc(-c4ccccc4OC)nn3c2=O)cc1	none
O=C(Nc1ccc(Br)cc1Cl)c1ccc2c(=O)n3c(nc2c1)CCC3	none
CCN1CCN(c2ccc(S(=O)(=O)N3CCOCC3)cc2NC(=O)c2ccccc2SC)CC1	none
CCCCn1c(C)cc2c(c1=O)C1O[C@](c3ccsc3)(Cc3cc(OC)c(OC)cc31)O2	none
Cc1cccc(OCc2ccc(-c3nc(C#N)c(NCCN(C)C)o3)o2)c1	D1 ag 102
O=C(COC(=O)c1cc[n+]([O-])cc1)Nc1ccc(Br)cc1	none
CC(=O)N1CCN(C(=O)c2cccc(S(=O)(=O)N3CCN(c4ccc(F)cc4)CC3)c2)CC1	D1 ag 53.3
COc1ccc(-n2nc(C(=O)Nc3ccc(C)cn3)c3c4ccccc4n(C)c3c2=O)cc1Cl	none
COC(=O)c1ccc2[nH]c(CO)c(-c3ccccc3)c2c1	none
Cc1cc(C)c(S(=O)(=O)Nc2cccc(-n3cnnn3)c2)c(C)c1	none
O=C(NCCc1ccccc1)C1CCN(c2ncnc3c2nc2n3CCCCC2)CC1	none
Cc1cc(C)c(NC(=O)CSc2nc3nc(C)cc(C)n3n2)c(C)c1	none
CCOC(=O)c1c(C)n(-c2ccc(C)cc2)c2ccc(OCC(O)CNCC3CCCO3)cc12 (stereo not given)	D1 ag 60
COc1ccc(Cl)cc1NC(=O)COC(=O)CCCN1C(=O)c2ccccc2C1=O	D1 antag -32.6
CC1(C)N([O-])C(c2ccccc2)=C[N+](=O)C1(C)C	none
CN1C(=O)c2cccc3c(S(=O)(=O)N4CCCC4C(=O)O)ccc1c23 (stereo not given)	D1 antag -38
CCOc1ccc(N/C(SC)=C(/C#N)C(N)=O)cc1	D1 antag -52
COc1ccc(S(=O)(=O)n2nc(-c3ccco3)nc2NCc2ccc(N(C)C)cc2)cc1	none
CCOP(=O)(c1ccccc1)c1nc(-c2ccc(F)cc2)oc1N1CCCCC1 (stereo not given)	D1 ag 32.9
CCOc1ccc(-c2oc3ccc(C)cc3c(=O)c2O)cc1	D1 ag 37
CN(C)CCN(Cc1ccco1)C(=O)c1cc2c(s1)-c1ccccc1OC2	D1 antag -70
O=C(Nc1ccc(-c2nc3cc(Cl)ccc3o2)cc1)c1cc(Br)ccc1Cl	none
O=C(c1ccccc1)c1ccc(OCC(O)CNCc2ccc(F)cc2)cc1 (stereo not given)	D1 ag 52
Cc1ccc(S(=O)(=O)N2CCOCC2)cc1NC(=O)c1cc2c(s1)CCC2	none
COc1ccc2[nH]c3c(N4CCc5ccccc5C4)ncnc3c2c1	D1 antag -32
CCOc1cc2c(cc1OCC)CN(C(=O)c1cccc(S(=O)(=O)N3CCCC3)c1)CC2	D1 antag -36
CC(C)c1nccn1CCC(=O)O	D1 antag -44
Cc1ccccc1-c1ccc(C(=O)NCc2ccccc2)o1	D1 antag -42
CC(C)NC(=S)NC(=O)/C=C/c1ccc(F)cc1	D1 antag -81.0
Cc1ccc(C(=O)N2CCc3cc(CNC(=O)COc4ccccc4)ccc32)cc1	none
O=C(O)CSC1CC(=O)N(c2ccc(Br)cc2)C1=O (stereo not given)	TRHR enhancer 40.4
C#CCOc1ccc(-c2nnc(Nc3cccc(C)c3)c3ccccc23)cc1	D1 antag -45
C#CCOCCOCCOCCNc1nc(N2CCN(C(=O)CCCCCCCCCCNC(=O)[C@@H](CCC(=O)O)n3cc(CCCCCN)nn3)CC2)nc(N2CCN(C(=O)CCCCCCCCCCNC(=O)[C@H](CCCCN)n3cc(C[C@@H](C)CC)nn3)CC2)n1	D1 potentiator 44.1, D1 ag 65.3
CCOC(=O)COc1ccccc1/C=C\[N+](=O)[O-]	D1 antag -86
Cc1ccc(C(OC(=O)c2ccco2)C(=O)NC(C)(C)C)cc1 (stereo not given)	D1 antag -44
Nc1nc(COc2ccc(F)cc2Cl)nc(N2CCCCC2)n1	D1 antag -31
CCn1c2ccccc2c2cc(CN3CCN(Cc4ccc(Cl)cc4)CC3)ccc21	none
COc1cc(/C=C/C(=O)/C=C(O)/C=C/c2ccc(O)c(OC)c2)ccc1O	TRHR ag 58, D1 ag 262
Cc1ccc2oc(-c3ccc(C)c(NC(=O)/C=C/c4ccco4)c3)nc2c1	none
O=C(c1cc(-c2ccccc2O)on1)N1CCc2ccccc2C1	D1 antag -32
c1ccc(-n2ncc3c(NCCN4CCOCC4)ncnc32)cc1	TRHR enhancer 32.8
NC1=NC(=Nc2ccc(S(=O)(=O)N3CCOCC3)cc2)c2ccccc21	D1 antag -33
CN1CCN(c2ccc(S(=O)(=O)N3CCCCC3)cc2NC(=O)c2ccc3ccccc3c2)CC1	D1 antag -50
COc1ccc(S(=O)(=O)CCC(=O)N2CCN(c3ccc(C(C)=O)cc3)CC2)cc1	D1 antag -38.8
Cc1nc2ccccc2n1CC(O)COC1CCCCC1 (stereo not given)	D1 antag -72
CC(/C=N/NC(=O)Cc1cc(=O)[nH][nH]1)=C\c1ccccc1	D1 ag 57
CS(=O)(=O)c1ccc2nc(NC(=O)Nc3cccc(Cl)c3)sc2c1	D1 ag 34
Cc1ccc(Cn2c(SCc3ccc(C(=O)O)cc3)nc3cccnc32)cc1	none
COc1ccc(NS(=O)(=O)c2ccc(N3CCOCC3)c(N)c2)cc1	D1 antag -32
O=C(Cc1cccs1)N=Nc1c(O)[nH]c2ccc(Br)cc12	none
CCOC(=O)C1(CCOc2ccccc2)CCN(Cc2ccc(OC)c(O)c2)CC1	D1 antag -71
Cc1ccccc1C(=O)N1CCc2ccccc2C1	D1 ag 49
O=C1CS(=O)(=O)C2(C(=O)N(Cc3ccccc3)c3ccccc32)N1c1ccccc1 (stereo not given)	none
COc1ccc(S(=O)(=O)N(CC(=O)Nc2ccc(Br)cc2)Cc2ccccc2)cc1	none
COc1ccc(C(=O)Nc2ccc(C(=O)OCc3cc(=O)n4nc(C5CC5)sc4n3)cc2)cc1	none
CCOC(=O)N1CCN(C(=O)C(C)N(c2ccc(Oc3ccccc3)cc2)S(C)(=O)=O)CC1 (stereo not given)	none
CC(C)CC(=O)Nc1ccc2nc(SCC(=O)N3CCc4ccccc43)sc2c1	none
Cn1c(=O)c2c(-c3ccccc3Cl)n(-c3cc(Cl)ccc3O)cc2n(C)c1=O	D1 ag 43
Cc1ccc2c(c1)C(c1ccccc1)N(C(=O)c1ccc(S(=O)(=O)N3CCCCC3)cc1)CC(=O)N2 (stereo not given)	D1 antag -48
CC(=O)Nc1ccc(S(=O)(=O)N2CCN(Cc3cccs3)CC2)cc1	D1 antag -39.4
